Source: PubChem BioAssay (NCATS)
Inconclusive results are not listed. Active and inactive are the calls of the source. Unless noted, calls follow the shape of the full dose curve.

Columns and labels:
[1] = qHTS for Inhibitors of the Functional Ribonucleoprotein Complex (vRNP) of Lassa (LASV) Arenavirus: LASV Primary Screen - GLuc reporter signal (AID 1347082; calls by dose curve; tested in HEK293 reporter line; also: nearly all actives have a fitted effect of over 60% in size)
[2] = qHTS for Inhibitors of the Functional Ribonucleoprotein Complex (vRNP) of Lassa (LASV) Arenavirus: Viability assay - alamar blue signal for LASV Primary Screen (AID 1347083; calls by dose curve; tested in HEK293 reporter line; also: nearly all actives have a fitted effect of over 80% in size)
[3] = qHTS for Inhibitors of the Functional Ribonucleoprotein Complex (vRNP) of Lymphocytic Choriomeningitis Arenaviruses (LCMV): Viability assay - alamar blue signal for LCMV Primary Screen (AID 1347085; calls by dose curve; tested in HEK293 reporter line; also: nearly all actives have a fitted effect of over 80% in size)
[4] = molecular target: Nucleoprotein (Lymphocytic choriomeningitis virus (strain Armstrong)) (UniProt P09992); assay: qHTS for Inhibitors of the Functional Ribonucleoprotein Complex (vRNP) of Lymphocytic Choriomeningitis Arenaviruses (LCMV): LCMV Primary Screen - GLuc reporter signal (AID 1347086); also: nearly all actives have a fitted effect of over 70% in size
Chain of Nucleoprotein (Lymphocytic choriomeningitis virus (strain Armstrong)) (P09992 whole entry, looked up): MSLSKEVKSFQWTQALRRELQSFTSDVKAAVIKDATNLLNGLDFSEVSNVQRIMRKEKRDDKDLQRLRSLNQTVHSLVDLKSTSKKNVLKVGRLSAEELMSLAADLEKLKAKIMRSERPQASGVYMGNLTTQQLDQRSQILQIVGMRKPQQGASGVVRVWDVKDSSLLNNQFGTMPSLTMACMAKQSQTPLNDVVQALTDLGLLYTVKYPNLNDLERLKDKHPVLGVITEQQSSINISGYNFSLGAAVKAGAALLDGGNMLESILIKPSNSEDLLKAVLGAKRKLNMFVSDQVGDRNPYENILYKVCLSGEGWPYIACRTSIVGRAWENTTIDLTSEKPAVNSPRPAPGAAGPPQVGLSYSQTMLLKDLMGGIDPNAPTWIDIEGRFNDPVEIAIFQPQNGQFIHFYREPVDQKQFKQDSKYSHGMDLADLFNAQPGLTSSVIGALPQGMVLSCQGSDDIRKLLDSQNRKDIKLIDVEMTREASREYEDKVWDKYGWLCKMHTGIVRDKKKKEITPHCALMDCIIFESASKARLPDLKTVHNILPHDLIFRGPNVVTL
% is scaled to controls: 0 for no effect and ±100 for the full control effect.
Also: series mostly up to about 57 µM.

CCCCCCCCCCCCCCCCCC(=O)OCC(O)CO (configuration not stated)
inactive: Potency [1] | Potency [2] | Potency [3] | Potency [4]

C[C@@H]1CCC[C@H](C)N1
inactive: Potency [1] | Potency [2] | Potency [3] | Potency [4]

NC1CCN(c2nc3c(cc2F)c(=O)c(C(=O)O)cn3-c2ccc(F)cc2F)C1 (configuration not stated)
inactive: Potency [1] | Potency [2] | Potency [3] | Potency [4]

Cc1ccc(-c2ccccc2C#N)cc1
inactive: Potency [1] | Potency [2] | Potency [3] | Potency [4]

O=C1c2ccccc2C(=O)C1C(=O)C(c1ccccc1)c1ccccc1
inactive: Potency [1] | Potency [2] | Potency [3] | Potency [4]

CC(C)OC(=O)OCOP(=O)(CO[C@H](C)Cn1cnc2c(N)ncnc21)OCOC(=O)OC(C)C
inactive: Potency [1] | Potency [2] | Potency [3] | Potency [4]

COc1ccc(C(=O)c2ccccc2)c(O)c1
inactive: Potency [1] | Potency [2] | Potency [3] | Potency [4]

C[N+](C)(C)CC(O)CC(=O)[O-] (configuration not stated)
inactive: Potency [1] | Potency [2] | Potency [3] | Potency [4]

CCCN1CCCC[C@H]1C(=O)Nc1c(C)cccc1C
inactive: Potency [1] | Potency [2] | Potency [3] | Potency [4]

CC[N+](CC)(CCNC(=O)C(=O)NCC[N+](CC)(CC)Cc1ccccc1Cl)Cc1ccccc1Cl
inactive: Potency [1] | Potency [2] | Potency [3] | Potency [4]

COCCCN1CCC(NC(=O)c2cc(Cl)c(N)c3c2OCC3)CC1
inactive: Potency [1] | Potency [2] | Potency [3] | Potency [4]

Cc1ccc(Cl)c(Nc2ccccc2C(=O)O)c1Cl
inactive: Potency [1] | Potency [2] | Potency [3] | Potency [4]

CCCCCCCN(CC)CCCC(O)c1ccc(NS(C)(=O)=O)cc1 (configuration not stated)
inactive: Potency [1] | Potency [2] | Potency [3] | Potency [4]

NCC[C@H](O)C(=O)N[C@@H]1C[C@H](N)[C@@H](O[C@H]2O[C@H](CN)[C@@H](O)[C@H](O)[C@@H]2O)[C@H](O)[C@@H]1O[C@H]1O[C@H](CO)[C@@H](O)[C@H](N)[C@@H]1O
inactive: activity change, negative = inhibition [1] -6.8% [at 0.757 µM] | activity change, negative = reduced viability [2] -4.3% [at 0.757 µM] | activity change, negative = lower viability [3] -4.65% [at 0.757 µM] | activity change, negative = inhibition [4] 19.2% [at 0.757 µM]

O=C(O)[C@@H]1CSCN1
inactive: Potency [1] | Potency [2] | Potency [3] | Potency [4]

O=C(O)/C=C\C(=O)O
inactive: Potency [1] | Potency [2] | Potency [3] | Potency [4]

Nc1ccc([N+](=O)[O-])c(C(F)(F)F)c1
inactive: Potency [1] | Potency [2] | Potency [3] | Potency [4]

Cc1cccc(C(=O)O)c1O
inactive: Potency [1] | Potency [2] | Potency [3] | Potency [4]

O=C(CCN1CCC(c2ccccc2)C1)c1ccc2c(c1)OCCO2 (configuration not stated)
inactive: Potency [1] | Potency [2] | Potency [3] | Potency [4]

Nc1ccc(C(=O)OCC(O)CO)cc1 (configuration not stated)
inactive: Potency [1] | Potency [2] | Potency [3] | Potency [4]

Cc1nnc(SCC2=C(C(=O)O)N3C(=O)[C@@H](NC(=O)Cn4cnnn4)[C@H]3SC2)s1
inactive: Potency [1] | Potency [2] | Potency [3] | Potency [4]

CCOC(=O)[C@H](CCc1ccccc1)N[C@@H](C)C(=O)N1[C@H](C(=O)O)C[C@H]2CCCC[C@@H]21
inactive: Potency [1] | Potency [2] | Potency [3] | Potency [4]

CO[C@@]1(NC(=O)CSC[C@@H](N)C(=O)O)C(=O)N2C(C(=O)O)=C(CSc3nnnn3C)CS[C@@H]21
inactive: Potency [1] | Potency [2] | Potency [3] | Potency [4]

CN=C(NC#N)NCCSCc1csc(N=C(N)N)n1
inactive: Potency [1] | Potency [2] | Potency [3] | Potency [4]

NC(=O)c1ccccc1O
inactive: Potency [1] | Potency [2] | Potency [3] | Potency [4]

C=CCN1C[C@H](C(=O)N(CCCN(C)C)C(=O)NCC)C[C@@H]2c3cccc4[nH]cc(c34)C[C@H]21
inactive: Potency [1] | Potency [2] | Potency [3] | Potency [4]

CC=CC1=C(C(=O)O)N2C(=O)[C@H](NC(=O)[C@H](N)c3ccc(O)cc3)[C@@H]2SC1
inactive: Potency [1] | Potency [2] | Potency [3] | Potency [4]

CN1Cc2cc(C(=O)N3CCC(C4CCNCC4)CC3)ccc2NC(CC(=O)O)C1=O (configuration not stated)
inactive: Potency [1] | Potency [2] | Potency [3] | Potency [4]

O=C1c2ccccc2CCc2ccccc21
inactive: Potency [1] | Potency [2] | Potency [3] | Potency [4]

CC(CCc1ccc(O)cc1)NCCc1ccc(O)c(O)c1 (configuration not stated)
inactive: Potency [1] | Potency [2] | Potency [3] | Potency [4]

Cc1ccc(C(C)C)c(O)c1
inactive: Potency [1] | Potency [2] | Potency [3] | Potency [4]

COP(=O)(OC)OC(c1ccc(Cl)cc1)P(=O)(OC)OC (configuration not stated)
inactive: Potency [1] | Potency [2] | Potency [3] | Potency [4]

Nc1ccc(C(=O)Oc2ccccc2)c(O)c1
inactive: Potency [1] | Potency [2] | Potency [3] | Potency [4]
